Data reported in PubChem BioAssay AID1159580 (chemical genetic matrix, 2015).
Several values for one entry are separate records, joined by “and”; a condition that tells them apart may be missing. Equal entries are not always repeated. Among all 5,500 compounds or so, about 2,000 (36%) were called active. Another 18% or so got no clear call; they are omitted. Cut-off read from the data, not from the text of the source: active = normalized growth mostly below about 0.91 (no sharp cut-off); inconclusive = no clear call, values can overlap the other calls; inactive = mostly above about 0.92. Some of the results follow.

Experiment: chemical genetic growth profiling, strain panel (AID 1159580);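 note: tested at 20 µM; growth read once vehicle control cultures reached saturation at 30 °C; 1 = growth at the plate median or of vehicle wells; lower values mean less growth of the strain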
Settings: S. cerevisiae deletion strains, growth OD

Measured: normalized growth

CCOc1ccc(NC(C)=O)cc1
inactive: locus YAL013W, strain DEP1, active compounds read low 1.02 | locus YAL021C, strain ccr4, active compounds read low 1.01 | locus YAL026C, strain drs2, active compounds read low 1.01 | locus YAL030W, strain snc1, active compounds read low 1.02 | locus YBL061C, strain skt5, active compounds read low 1.02 | locus YBR009C, strain hhf1, active compounds read low 1.01 | locus YBR021W, strain FUR4, active compounds read low 0.963 | locus YBR023C, strain chs3, active compounds read low 1.01 | locus YBR171W, strain sec66, active compounds read low 1.02 | locus YBR229C, strain ROT2, active compounds read low 1 | locus YBR231C, strain swc5, active compounds read low 1.02 | locus YBR279W, strain paf1, active compounds read low 1.01 | locus YCL011C, strain gbp2, active compounds read low 1.02 | locus YCL016C, strain dcc1, active compounds read low 1.02 | locus YCL029C, strain bik1, active compounds read low 0.989 | locus YCL061C, strain MRC1, active compounds read low 1.01 | locus YCL069W, strain vba3, active compounds read low 1.02 | locus YCR088W, strain abp1, active compounds read low 1.02 | locus YDL005C, strain med2, active compounds read low 1.02 | locus YDL035C, strain GPR1, active compounds read low 0.997 | locus YDL040C, strain nat1, active compounds read low 1.01 | locus YDL074C, strain BRE1, active compounds read low 1.06 | locus YDL101C, strain DUN1, active compounds read low 1.01 | locus YDL134C, strain PPH21, active compounds read low 1 | locus YDL185W, strain tfp1, active compounds read low 0.959 | locus YDL192W, strain arf1, active compounds read low 0.991 | locus YDR001C, strain nth1, active compounds read low 1.02 | locus YDR069C, strain doa4, active compounds read low 1 | locus YDR101C, strain arx1, active compounds read low 0.998 | locus YDR137W, strain rgp1, active compounds read low 1.03 | locus YDR150W, strain NUM1, active compounds read low 0.991 | locus YDR159W, strain sac3, active compounds read low 1.01 | locus YDR162C, strain NBP2, active compounds read low 1.01 | locus YDR195W, strain ref2 1.02 | locus YDR297W, strain sur2, active compounds read low 1.02 | locus YDR318W, strain mcm21, active compounds read low 0.997 | locus YDR334W, strain swr1, active compounds read low 1.02 | locus YDR335W, strain msn5, active compounds read low 1.02 | locus YDR388W, active compounds read low 1 | locus YDR392W, strain spt3, active compounds read low 0.953 | locus YDR502C, strain sam2, active compounds read low 0.994 | locus YEL003W, strain gim4, active compounds read low 1.02 | locus YEL037C, strain rad23, active compounds read low 1.01 | locus YEL061C, strain CIN8 (second series), active compounds read low 1.02 | locus YEL061C, strain CIN8, active compounds read low 1.04 | locus YER015W, strain faa2, active compounds read low 1.01 | locus YER016W, strain bim1, active compounds read low 1 | locus YER110C, active compounds read low 0.979 | locus YER111C, strain swi4, active compounds read low 1.02 | locus YER155C, strain BEM2 (second series), active compounds read low 1.02 | locus YER155C, strain BEM2, active compounds read low 0.984 | locus YER167W, strain BCK2, active compounds read low 0.979 | locus YFR010W, strain ubp6, active compounds read low 1.02 | locus YGL078C, strain dbp3, active compounds read low 0.985 | locus YGL086W, strain mad1, active compounds read low 0.984 | locus YGL167C, strain pmr1, active compounds read low 1.02 | locus YGL173C, strain kem1, active compounds read low 1.01 | locus YGL227W, strain vid30, active compounds read low 1 | locus YGL240W, strain doc1, active compounds read low 1.02 | locus YGL248W, strain PDE1, active compounds read low 1.01 | locus YGL253W, strain hxk2, active compounds read low 1.01 | locus YGR078C, strain PAC10, active compounds read low 1 | locus YGR135W, strain pre9, active compounds read low 1 | locus YGR229C, strain SMI1, active compounds read low 1.02 | locus YGR252W, strain gcn5, active compounds read low 0.986 | locus YHR013C, strain ard1, active compounds read low 1.06 | locus YHR027C, strain rpn1, active compounds read low 1 | locus YHR030C, strain SLT2, active compounds read low 0.984 and 1.02 | locus YHR079C, strain IRE1 (second series), active compounds read low 0.995 | locus YHR079C, strain IRE1, active compounds read low 1.03 | locus YHR094C, strain hxt1, active compounds read low 0.975 | locus YHR129C, strain ARP1, active compounds read low 1.01 | locus YHR142W, strain chs7, active compounds read low 1.01 | locus YHR200W, strain rpn10, active compounds read low 0.992 | locus YIL066C, strain RNR3, active compounds read low 1 | locus YIL073C, strain SPO22, active compounds read low 0.916 | locus YIL125W, strain kgd1, active compounds read low 0.988 | locus YIR030C, strain dcg1, active compounds read low 1 | locus YJL092W, strain hpr5, active compounds read low 1.01 | locus YJL095W, strain BCK1 (second series), active compounds read low 1.01 | locus YJL095W, strain BCK1, active compounds read low 1.09 and 1.01 | locus YJL115W, strain asf1, active compounds read low 1.01 | locus YJL129C, strain trk1, active compounds read low 1.02 | locus YJL134W, strain LCB3, active compounds read low 0.985 | locus YJL154C, strain vps35, active compounds read low 1.01 | locus YJL164C, strain tpk1, active compounds read low 1.02 | locus YJL166W, strain qcr8, active compounds read low 1.02 | locus YJL168C, strain set2, active compounds read low 0.986 | locus YJL187C, strain SWE1 (second series), active compounds read low 0.996 | locus YJL187C, strain SWE1, active compounds read low 1.02 | locus YJR043C, strain POL32, active compounds read low 1.14 | locus YJR066W, strain TOR1, active compounds read low 0.961
